Assay outcomes from PubChem BioAssay.
rCAG RNA binder = molecules binding r(CAG) RNA repeats; r(CAG) RNA repeat, TO-PRO-1 dye displacement fluorescence; inhibition, % at 3 µM; 1.3% of 370,000 active;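 active means inhibition above the plate cutoff, the mean of all test compounds on that plate plus 3 SD, cut at about 35% in these data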;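 further: higher means more dye released from RNA so lower well fluorescence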
APOBEC3G inh = inhibitors of human APOBEC3G DNA deaminase; Q9HC16; recombinant A3G, ssDNA deamination FAM/TAMRA fluorescence; inhibition, % at 20 µM; 0.28% of 330,000 active;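 active means inhibition of at least 40% at 20 µM, with no more than 30% in the related APOBEC3A deaminase screen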
PHOSPHO1 inh = PHOSPHO1 (human) inhibition. recombinant PHOSPHO1, absorbance phosphatase assay. inhibition, % at 13.3 µM. 1.1% of 290,000 active. AID 1565; in the data active means inhibition above about 60%
Target sequence (Q8TCT1 whole entry, looked up): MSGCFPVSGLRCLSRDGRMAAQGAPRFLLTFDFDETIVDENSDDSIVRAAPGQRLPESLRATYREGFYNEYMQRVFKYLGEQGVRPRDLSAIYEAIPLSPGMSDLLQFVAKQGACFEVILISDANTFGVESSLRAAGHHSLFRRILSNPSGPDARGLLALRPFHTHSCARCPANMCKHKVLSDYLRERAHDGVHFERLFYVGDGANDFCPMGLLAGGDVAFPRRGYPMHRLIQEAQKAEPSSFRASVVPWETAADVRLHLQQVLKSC
APOBEC3A inh = human APOBEC3A DNA deaminase inhibition; recombinant A3A, FAM/TAMRA ssDNA deamination fluorescence; inhibition, % at 20 µM; 0.41% of 330,000 active; AID 493011;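 active means at least 40% inhibition at 20 µM here, with at most 30% in a related deaminase screen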
aDG glyco up = increases alpha dystroglycan glycosylation; Pro5-aDG cells, alpha-DG glycosylation AlphaScreen (IIH6); 0% Pro5, 100% B10-LARGE cell signal; activation, % at 10 µM; 0.22% of 360,000 active; AID 624168;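 active means activation of at least 8% versus controls, or a plate z-score of at least 8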;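 further: Pro5 are CHO cells carrying HIG-tagged alpha-DG that lacks glycosylation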
ALR H2O2 inh = blocks human ALR sulfhydryl oxidase activity. P55789. purified ALR, DTT oxidation, H2O2 HRP-luminol luminescence. inhibition, % (no concentration beside the values). 3.8% of 290,000 active. AID 485317;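 active means mean replicate inhibition above about 79%, with every replicate also reaching it, limit read from the data; inconclusive means only one of the two criteria met; inactive means mean below limit and not every replicate reaching it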
Target sequence (P55789 whole entry, looked up): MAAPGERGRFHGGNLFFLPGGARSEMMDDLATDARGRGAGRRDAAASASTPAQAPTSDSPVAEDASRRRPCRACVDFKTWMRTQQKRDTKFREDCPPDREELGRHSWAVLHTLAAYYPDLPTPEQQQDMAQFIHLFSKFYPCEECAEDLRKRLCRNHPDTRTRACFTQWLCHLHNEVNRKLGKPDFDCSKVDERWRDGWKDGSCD
Numbers stand for hits; . = inactive; ? = inconclusive; / = no result given. An excerpt weighted towards active compounds, which were near 5.4% of everything screened.

SMILES	rCAG RNA binder	APOBEC3G inh	PHOSPHO1 inh	APOBEC3A inh	aDG glyco up	ALR H2O2 inh
Cc1cc(=O)[nH]c(SCC(=O)Nc2cccc(C)c2C)n1	.	/	/	/	/	/
CN(C)/C=C1\N=C(c2cccs2)OC1=O	.	.	.	.	.	93.1
COc1ccc2c(c1)N(C[C@H](C)CN(C)C)c1ccccc1S2	.	/	/	/	.	/
COC(=O)c1ccc(Nc2cc(C)nc3ccccc23)cc1	.	.	.	.	.	.
Nc1[nH]c(C(=O)c2ccccc2)c(-c2cccnc2)c1C(=O)c1ccccc1	.	/	/	/	/	/
COc1cccc(N2CCN(C(=O)CCS(=O)(=O)c3ccc4c(c3)oc(=O)n4C)CC2)c1	.	.	.	.	.	98
CN(C)c1ccc(C(=O)NCC2CCN(C(=O)C(=O)c3cccs3)CC2)cc1	.	/	/	/	/	/
N#Cc1cccc(NC(=O)OC2CC3CC2[C@H]2CCCCN2C3)c1 (some centres undefined)	.	/	/	/	/	/
COc1ccc(NCCC(O)c2ccc(Cl)cc2)cc1 (centres undefined)	.	.	.	.	.	99
Cc1ccc(CC(=O)N(C)CC(=O)Nc2ccc(N3CCOCC3)cc2)cc1C	.	.	/	.	.	99
CC(C)(C)c1ccc(-c2nc3cc(N)ccc3o2)cc1	.	.	/	.	.	99
COc1cc2c(cc1NC(=O)CCC(=O)O)oc1ccccc12	.	.	/	.	.	.
CCN1CCN(C(c2cccc(OC)c2)c2sc3nc(C)nn3c2O)CC1 (centres undefined)	.	.	.	.	.	.
COc1ccc(S[C@]2(C(=O)N(C)C)CC(=O)N(C(=O)/C=C/c3ccccc3)[C@@H]2c2ccc(OC)cc2)cc1	.	/	/	/	/	/
O=S(=O)(Nc1nnc(-c2ccccc2)s1)c1ccc(Cl)cc1	74	.	.	.	.	.
O=C(Cc1cccs1)NCc1ccccc1	.	.	.	.	.	.
C[N+]1(C)[C@H]2CC[C@H]1CC(OC(=O)C(O)c1ccccc1)C2 (some centres undefined)	.	/	/	/	/	/
C(=N\Nc1nn[nH]n1)/c1ccccc1	.	.	71.0	.	.	.
Cc1ccc2c(CC(=O)NCC(=O)Nc3c(C)cccc3C)coc2c1	.	.	/	.	.	.
CCn1c(SCc2nc3sc(C(=O)O)c(C)c3c(=O)[nH]2)nc2ccccc21	.	.	.	.	.	98
COC(=O)C1CN(Cc2cn(Cc3ccc(C)cc3)nn2)CCS(=O)(=O)N1Cc1ccc(OC)cc1 (centres undefined)	.	/	/	/	/	/
CCOC(=O)Cc1csc(NC(=O)CSc2nc(=O)[nH]c3c2CCCC3)n1	.	.	/	.	.	96.3
Cc1sccc1C1C(C#N)=C(N)SC(N)=C1C#N	/	.	.	.	/	.
CCSc1nc2c(c(=O)[nH]c(=O)n2C)n1CC(O)COc1ccccc1 (centres undefined)	.	.	.	.	.	.
COc1ccccc1CNS(=O)(=O)c1cc(CN2C(=O)c3cccnc3C2=O)ccc1OC	.	.	.	.	.	.
SMILES	rCAG RNA binder	APOBEC3G inh	PHOSPHO1 inh	APOBEC3A inh	aDG glyco up	ALR H2O2 inh
CC(C)c1ccc(NC(=O)C2(C)Cc3c(-c4cccc(C(N)=O)c4)ccnc3O2)cc1 (centres undefined)	.	/	/	/	.	/
C=CCn1c(N)cc(=O)nc1SCC(=O)Nc1ccc(C)cc1	.	.	.	.	.	99
CC(=O)OC[C@@H]1CN(Cc2ccccc2)C[C@H](n2cnc3c(NC4CCCC4)ncnc32)O1	.	/	/	/	.	/
CC(C)C[C@@H]1NC(=O)[C@H]2C[C@]3(c4ccccc4)c4ccccc4N[C@H]3N2C1=O	.	/	/	/	/	/
COc1ccc(S(=O)(=O)Cc2ccc(C(=O)N3CCN(c4ccc(Cl)cc4)CC3)o2)cc1	.	.	.	.	.	86
CCC(Sc1nc(-c2ccccc2)c(C#N)c(=O)[nH]1)C(=O)Nc1cc(C)on1 (centres undefined)	50.2	.	.	.	.	.
CN(C)CCNS(=O)(=O)c1ccc(N2CCN(c3ccc(F)cc3)CC2)c([N+](=O)[O-])c1	.	.	.	.	9.1	?
CCN(CC)c1ccc2c(C)c(Cl)c(=O)oc2c1	.	.	.	.	.	.
COC(=O)N1CCC[C@H]1c1cccc2[nH]cc(C)c12	.	/	/	/	/	/
CN(C)c1ccc(NC(=S)NCC2CCCO2)cc1 (centres undefined)	.	.	.	.	.	99
C#Cc1cccc(OC[C@@H](O)CN2CCC(C(O)(c3ccccc3)c3ccccc3)CC2)c1	.	/	/	/	/	/
COc1ccccc1CNC(=O)NC1CCN(CC(=O)Nc2ccc3c(c2)OCCO3)CC1	.	/	/	/	/	/
CC(=O)c1cc(-c2ccc3c(c2)OCO3)c(=O)n2c1CCC2	.	/	/	/	/	/
O=C(NCCc1cccc(C(F)(F)F)c1)C1CCC(=O)N(Cc2ccc(Cl)cc2)C1 (centres undefined)	.	.	68	.	.	.
CCOc1ccc(NC2CCCCC2NS(=O)(=O)c2ccccc2)cc1 (centres undefined)	.	.	.	.	.	92.3
COCc1cc(C)nc(N2CCN(c3ccccc3)CC2)c1C#N	.	.	.	.	.	95
S=c1[nH]c(-c2ccccc2)cn1-c1ccccc1	.	.	.	.	.	96.7
CCN(CCO)c1nc(SC)nc2c1sc1nc(-c3ccco3)c3c(c12)CCC3	/	.	.	.	.	97
CCn1c(-c2cc(Cl)ccc2OC)n[nH]c1=S	.	.	89.2	.	.	92.2
Oc1ccc(N2CCN(Cc3ccc(OCCCN4CCCCC4)cc3)CC2)cc1	.	.	.	.	.	99
CCN(CC)c1ccc(NC(=O)c2cccnc2)cc1	.	.	.	.	.	99
O=C(Nc1ccc(Nc2cccnc2)cc1)c1c[nH]c2ccccc12	.	/	/	/	/	/
N#Cc1ccc(NC(=O)Nc2ccc(Cl)cc2)cc1	.	.	.	.	.	.
O=C(CCS(=O)(=O)c1ccc(Br)cc1)N1CCN(c2ccccc2Cl)CC1	.	.	.	.	.	.
CC/C(=N\NC(=O)c1ccc(-c2ccccc2)cc1)C12CC3CC(CC(C3)C1)C2	.	.	.	.	.	98
SMILES	rCAG RNA binder	APOBEC3G inh	PHOSPHO1 inh	APOBEC3A inh	aDG glyco up	ALR H2O2 inh
COc1ccc2c(c1)c(C(C)=O)c(C)n2C	.	.	.	.	.	/
COc1ccc(OCC(O)Cn2c(N)nc3c2c(=O)[nH]c(=O)n3C)cc1 (centres undefined)	.	.	60.8	.	.	/
COc1cccc(CNC(=O)[C@H]2CCCN2C(=O)[C@H]2CCCN2)c1	.	/	/	/	/	/
Cc1cccc(NC2SC(=O)N(c3ccccc3)C2=O)c1 (centres undefined)	.	.	.	.	.	.
O=C(O)c1ccccc1-c1ccc(/C=c2\sc3nc4cc(Br)cnc4n3c2=O)o1	/	.	62	.	.	.
COCC(=O)Nc1nc(-c2ccc([N+](=O)[O-])cc2)cs1	.	.	.	.	.	97.5
Cc1ccc(-c2ccc(SCC(=O)NC3CCCCC3)nn2)cc1	.	.	62	.	.	.
